# A number with no mark means an inactive call. Results filed as inconclusive are left out. Entries that show only a call come without a potency. For some assays here: Potency and affinity values are given separately. Activity calls are given as the source filed them.
# Experiments:
# [1] = Ebola virus entry assay, green fluorescence channel
# [2] = Ebola virus entry assay, blue channel fluorescence
# [3] = Ebola virus entry assay, green fluorescence channel; remark: listed apart in the source
# [4] = Ebola virus entry assay, ratio channel readout
# [5] = Ebola virus entry assay, blue channel fluorescence; remark: listed apart in the source
# [6] = Ebola virus entry assay, ratio channel
# [7] = Ebola virus entry assay, green channel fluorescence
# [8] = Ebola virus entry assay, reporter ratio channel; AC50: Channel type: primary unless noted; outcome: Channel type: primary unless noted
# [9] = Ebola virus entry cell assay, ratio channel
# [10] = Ebola virus entry assay, blue channel fluorescence; remark: listed apart in the source
# [11] = Ebola virus entry assay, blue channel (ratio component)
# [12] = Ebola virus entry reporter assay, green channel fluorescence
# [13] = Immunotoxin (HA22) sensitization/mitigation study. Vehicle arm (PBS) (AID 1159510); conditions: cancer cells viability with PBS vehicle (HA22 study); series mostly up to 46.1 µM; note: potency is the fitted concentration of half-maximal effect
# [14] = Immunotoxin (SS1P) sensitization/mitigation study. Vehicle arm (DMEM) (AID 1159513); conditions: cell viability with vehicle (DMEM); series mostly up to 46.1 µM; note: potency is the fitted concentration of half-maximal effect
# [15] = qHTS assay for measurement of the activity of small molecule inhibitors on Zika virus induced Caspase-3 activity in human astrocytoma cells (AID 1224859; active = well fitted inhibition curve with a large enough effect); conditions: SNB-19 ZIKV-induced caspase-3/7, luminescence, 6 h; series mostly up to 45.7 µM
# Procedure, shortened: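 A cell-based luminescent caspase-3/7 assay used SNB-19 cells infected with ZIKV (2 FFU/cell) for 6 h following 1 h compound pretreatment.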
# [16] = qHTS assay for measurement of the activity of small molecule inhibitors on Zika virus induced Caspase-3 activity in human iPSC derived neural progenitor cells (hNPCs) (AID 1224857; active = well fitted inhibition curve with a large enough effect; note: nearly all actives have a fitted effect of over 65% in size); conditions: hNPCs ZIKV-induced caspase-3/7, Caspase-Glo luminescence, 6 h; series mostly up to 45.7 µM
# Procedure, shortened: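 In medium with heparin 2 ug/ml and cyclopamine 2 uM, hNPCs (350 cells/well) received compound for one hour and then Zika virus at 2 FFU/cell; caspase activity was measured by Caspase-Glo 3/7 luminescence 6 h post-infection.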
smiles,measurement,setting,value
CC(=O)Oc1ccccc1C(=O)Nc1ncc([N+](=O)[O-])s1,efficacy,[1],16.8%
same,outcome,[2],inactive
same,outcome,[3],inactive
same,outcome,[4],inactive
same,outcome,[5],inactive
same,outcome,[6],inactive
same,outcome,[7],inactive
same,outcome,[8],inactive
same,outcome,[9],inactive
COC(=O)CCc1ccc(OCC(O)CNC(C)C)cc1 (stereo unspecified),efficacy,[1],35.4%
same,outcome,[2],inactive
same,outcome,[3],inactive
same,outcome,[4],inactive
same,AC50,[5],22.4 µM (active)
same,outcome,[6],inactive
same,outcome,[10],inactive
same,AC50,[8],31.6 µM (active)
same,outcome,[11],inactive
same,outcome,[9],inactive
CC(=O)O[C@@]12CO[C@@H]1C[C@H](O)[C@@]1(C)C(=O)[C@H](O)C3=C(C)[C@@H](OC(=O)[C@H](O)[C@@H](NC(=O)OC(C)(C)C)c4ccccc4)C[C@@](O)([C@@H](OC(=O)c4ccccc4)[C@H]21)C3(C)C,efficacy,[1],57.5%
same,outcome,[2],inactive
same,outcome,[3],inactive
same,outcome,[4],inactive
same,outcome,[5],inactive
same,AC50,[6],20 µM (active)
same,outcome,[10],inactive
same,AC50,[8],20 µM (active)
same,outcome,[11],inactive
same,outcome,[12],inactive
same,outcome,[9],inactive
same,Potency,[13],inactive
same,Potency,[14],inactive
O=C(c1ccc(OCCN2CCCCC2)cc1)c1c(-c2ccc(O)cc2)sc2cc(O)ccc12,efficacy,[1],-297%
same,AC50,[2],6.31 µM (active)
same,outcome,[3],inactive
same,AC50,[4],5.02 µM (active)
same,AC50,[5],0.708 µM (active)
same,outcome,[6],inactive
same,outcome,[7],inactive
same,AC50,[9],5.01 µM (active)
CN(C)c1ccc(O)c2c1C[C@H]1C[C@H]3[C@H](N(C)C)C(=O)C(C(N)=O)=C(O)[C@@]3(O)C(=O)C1=C2O,efficacy,[1],116%
same,outcome,[2],inactive
same,outcome,[3],inactive
same,outcome,[4],inactive
same,outcome,[5],inactive
same,outcome,[6],inactive
same,outcome,[10],inactive
same,outcome,[8],inactive
same,outcome,[11],inactive
same,outcome,[9],inactive
CN(C)CC[C@@H](c1ccc(Br)cc1)c1ccccn1,efficacy,[1],34.2%
same,outcome,[2],inactive
same,outcome,[3],inactive
same,outcome,[4],inactive
same,AC50,[5],39.8 µM (active)
same,outcome,[6],inactive
same,outcome,[7],inactive
same,AC50,[8],39.8 µM (active)
same,outcome,[9],inactive
C[C@]12C/C(=C/O)C(=O)C[C@@H]1CC[C@@H]1[C@@H]2CC[C@@]2(C)[C@H]1CC[C@]2(C)O,efficacy,[1],90.8%
same,outcome,[2],inactive
same,outcome,[3],inactive
same,outcome,[4],inactive
same,outcome,[5],inactive
same,AC50,[6],14.1 µM (active)
same,outcome,[10],inactive
same,AC50,[8],14.1 µM (active)
same,outcome,[11],inactive
same,outcome,[12],inactive
same,outcome,[9],inactive
same,outcome,[15],inactive
CCN(CCO)CCCC(C)Nc1ccnc2cc(Cl)ccc12 (stereo unspecified),efficacy,[1],21.3%
same,outcome,[2],inactive
same,outcome,[3],inactive
same,outcome,[4],inactive
same,AC50,[5],1.12 µM (active)
same,AC50,[6],1.41 µM (active)
same,outcome,[7],inactive
same,AC50,[8],1.41 µM (active)
same,AC50,[9],1.26 µM (active)
same,Potency,[13],inactive
same,Potency,[14],inactive
OCCOCCN1CCN(C(c2ccccc2)c2ccc(Cl)cc2)CC1 (stereo unspecified),efficacy,[1],86%
same,outcome,[2],inactive
same,outcome,[3],inactive
same,outcome,[4],inactive
same,AC50,[5],25.1 µM (active)
same,AC50,[6],31.6 µM (active)
same,outcome,[10],inactive
same,AC50,[8],31.6 µM (active)
same,outcome,[12],inactive
same,outcome,[9],inactive
C[C@@H](O)[C@H]1C(=O)N2C(C(=O)O)=C(S[C@@H]3CN[C@H](CNS(N)(=O)=O)C3)[C@H](C)[C@H]12,efficacy,[1],41.5%
same,outcome,[2],inactive
same,outcome,[3],inactive
same,outcome,[4],inactive
same,outcome,[5],inactive
same,outcome,[6],inactive
same,AC50,[8],25.1 µM (active)
same,outcome,[11],inactive
same,outcome,[12],inactive
same,outcome,[9],inactive
CCc1ccc(CCOc2ccc(CC3SC(=O)NC3=O)cc2)nc1 (stereo unspecified),efficacy,[1],52.6%
same,outcome,[2],inactive
same,outcome,[3],inactive
same,outcome,[4],inactive
same,outcome,[5],inactive
same,outcome,[6],inactive
same,outcome,[10],inactive
same,outcome,[8],inactive
same,outcome,[12],inactive
same,outcome,[9],inactive
CCC(COC(=O)c1cc(OC)c(OC)c(OC)c1)(c1ccccc1)N(C)C (stereo unspecified),efficacy,[1],72.4%
same,outcome,[2],inactive
same,outcome,[3],inactive
same,outcome,[4],inactive
same,outcome,[5],inactive
same,AC50,[6],17.8 µM (active)
same,AC50,[8],17.8 µM (active)
same,outcome,[11],inactive
same,outcome,[12],inactive
same,outcome,[9],inactive
same,Potency,[16],inactive
same,outcome,[15],inactive
O=C1CCc2cc(OCCCCc3nnnn3C3CCCCC3)ccc2N1,efficacy,[1],80.2%
same,outcome,[2],inactive
same,outcome,[3],inactive
same,outcome,[4],inactive
same,outcome,[5],inactive
same,outcome,[6],inactive
same,outcome,[10],inactive
same,outcome,[8],inactive
same,outcome,[11],inactive
same,outcome,[9],inactive
O=C1Nc2ccc(Cl)cc2[C@@](C#CC2CC2)(C(F)(F)F)O1,efficacy,[1],-11.3%
same,outcome,[2],inactive
same,outcome,[3],inactive
same,outcome,[4],inactive
same,AC50,[5],17.8 µM (active)
same,AC50,[6],22.4 µM (active)
same,outcome,[7],inactive
same,AC50,[8],22.4 µM (active)
same,outcome,[9],inactive
same,Potency,[13],42.9 µM (active)
same,Potency,[14],48.1 µM (active)
COc1cc(C(C)=O)ccc1OCCCN1CCC(c2noc3cc(F)ccc23)CC1,efficacy,[1],81.4%
same,outcome,[2],inactive
same,outcome,[3],inactive
same,outcome,[4],inactive
same,AC50,[5],31.6 µM (active)
same,AC50,[6],28.2 µM (active)
same,AC50,[8],28.2 µM (active)
same,outcome,[9],inactive
CN(C)CCCN1c2ccccc2Sc2ccc(Cl)cc21,efficacy,[1],-179%
same,AC50,[2],10 µM (active)
same,outcome,[3],inactive
same,outcome,[4],inactive
same,AC50,[5],14.1 µM (active)
same,AC50,[6],3.98 µM (active)
same,AC50,[8],3.98 µM (active)
same,AC50,[9],10 µM (active)

# Reference: PubChem BioAssay (NCATS)
